Assay results from PubChem BioAssay (NCI).
Compounds without any hit were thinned out: in the full panel of roughly 79,000, 15% have a hit. Unmarked numbers belong to inactive results. Activity calls are given as the source filed them. Cut-off read from the data, not from the text of the source: active = growth inhibition above about 70%; inactive = the rest.

Assay: NCI Yeast Anticancer Drug Screen. Data for the mlh1 rad18 strain (AID 175)
Settings: S. cerevisiae mlh1 rad18 strain growth inhibition; at 50.0 µM (retest, dose inferred, filed as 5.0); hits give high values
Outline: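 Genetically defined yeast (DNA repair-deficient) exposed to compounds; growth inhibition determined relative to vehicle.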

| SMILES | growth inhibition |
| --- | --- |
| COC(=O)C1C(c2ccccc2)=N[C@@H](c2ccccc2)[C@H]1C(=O)OC (stereo not given in full) | 0% |
| CCCCCCCCCC(C)CC(=O)NCCCN(C)CCCCN(C)C (stereo not given) (tested in a mixture with another compound) | 76% (active) |
| Cc1ccc(N=C2SC(=S)N(CCC[N+](C)(C)C)C2=Nc2ccc(C)cc2)cc1 | 100% (active) |
| N#CSc1ccc(O)c2ccccc12 | 74% (active) |
| CCCCCC1OC(CCCCC)OC(CCCCC)O1 (stereo not given) | -3% |
| ClC1(c2ccccc2)c2ccccc2-c2ccccc21 | 94% (active) |
| CCN(CC)c1ccc(NC(CC(O)c2ccccc2)c2ccccc2)cc1 (stereo not given) | -7% |
| CCCCCCC[n+]1ccc(C(=O)c2ccccc2)cc1 | 99% (active) |
| O=c1[nH][nH]c(=O)c2c1nc(SCc1ccccc1)n2Cc1ccccc1 | 7% |
| CCOC(=O)C(NNc1ccccc1)C(c1ccccc1)[P+](c1ccccc1)(c1ccccc1)c1ccccc1 (stereo not given) | 99% (active) |
| CC(C)/C=C1\CCC(CN2CCOCC2)C1=O (stereo not given) | 71% (active) |
| CCc1cc2nc3c(=O)[nH]c(=O)nc-3n(CCN(CCO)CCO)c2cc1CC | 7% |
| c1ccc2c(c1)OCC(CN1CCN(CC3COc4ccccc4O3)CC1)O2 (stereo not given) | 60% |
| CNC(C)C(=O)c1ccc2ccc3ccccc3c2c1 (stereo not given) | 28% |
| O=[N+]([O-])c1ccc(N=C(Cl)C(Cl)(c2ccccc2)c2ccccc2)cc1 | 97% (active) |
| O=[N+]([O-])c1ccc2c(c1)Cc1cc(Cl)ccc1-2 | 5% |
| CCCCCCOC(=O)Nc1ccc(S(=O)(=O)N2CCCCC2)cc1 | 46% |
| CCCCCCCCCCCOc1cccc(N2C(N)=NC(N)=NC2(C)C)c1 | 95% (active) |
| O=Nc1c(NO)c2ccccc2c2ccccc12 | 95% (active) |
| CCCCCCCCCCCCCCCCOS(=O)(=O)O | 100% (active) |

| SMILES | growth inhibition |
| --- | --- |
| CCCCCCCCCCCCCCCCCC[N+](C)(C)Cc1ccc(C[N+](C)(C)CCCCCCCCCCCCCCCCCC)cc1 | 26% |
| NNc1ccc2ccccc2n1 | 99% (active) |
| Cc1cc(NC(=S)SCc2ccc(F)cc2)c([N+](=O)[O-])cc1C | 98% (active) |
| COC(=O)/C(=C\c1cn(C(C)=O)c2ccccc12)P(=O)(OC)OC | 69% |
| O=C(Nc1ccccc1)c1ccccc1O | 98% (active) |
| CC(=O)c1c2c(cc3c1CC1(Cc4ccccc4C1=O)C3)CCC2 (stereo not given) | 73% (active) |
| CC(=O)c1c(-c2ccco2)c(C#N)c(=S)n(C2OC(CO)C(O)C(O)C2O)c1-c1ccccc1 (stereo not given) | 45% |
| CC1(C)OC2C(CO)OC(n3ncc(=S)[nH]c3=O)C2O1 (stereo not given) | 30% |
| C=C(C)C1CC/C(C)=C/CCC2(C)OC2CC/C(CO)=C\C1O (stereo not given) | 96% (active) |
| CC(C)CCSc1ncnc2nc[nH]c12 | 6% |
| COC(=O)C1(Cc2ccc3c(c2)CCC3)Cc2ccc3c(c2C1O)CCC3 (stereo not given) | 94% (active) |
| Nc1ccc(C(=O)NN2C(=O)C(Cl)C2c2cc(Br)cc(Br)c2O)cc1 (stereo not given) | 85% (active) |
| COc1ccc(SC2=C(N(C)C(C)=O)C(=O)c3ccccc3C2=O)cc1 | 99% (active) |
| O=[N+]([O-])c1ccc(N/N=C/CCCCCCCCCCBr)c([N+](=O)[O-])c1 | -2% |
| O=C(c1ccccc1)c1cccc2ccccc12 | 14% |
| O=S1(=O)CCc2ccccc2C(Br)C1Br (stereo not given) | 99% (active) |
| CC(/C=N/NS(=O)(=O)c1ccc(C)cc1)=C(c1ccccc1)c1ccccc1 | 94% (active) |
| Cc1cc(CC(O)(C(F)(F)F)C(F)(F)F)cc(CC(O)(C(F)(F)F)C(F)(F)F)n1 | 99% (active) |
| O=S(=O)(c1cc(Cl)c(Cl)cc1Cl)N(CCCCCN(S(=O)(=O)c1cc(Cl)c(Cl)cc1Cl)S(=O)(=O)c1cc(Cl)c(Cl)cc1Cl)S(=O)(=O)c1cc(Cl)c(Cl)cc1Cl | -17% |
| O=c1cc(-c2ccccc2)oc2ccc(-c3ccc4oc(-c5ccccc5)cc(=O)c4c3)cc12 | 25% |

Same assay, conditions: S. cerevisiae mlh1 rad18 strain growth inhibition; at 50.0 µM; hits give high values

| SMILES | growth inhibition |
| --- | --- |
| COC(=O)C1C(c2ccccc2)=N[C@@H](c2ccccc2)[C@H]1C(=O)OC (stereo not given in full) | 76.7% (active) |
| CCCCCCCCCC(C)CC(=O)NCCCN(C)CCCCN(C)C (stereo not given) (tested in a mixture with another compound) | 82.3% (active) |
| Cc1ccc(N=C2SC(=S)N(CCC[N+](C)(C)C)C2=Nc2ccc(C)cc2)cc1 | 99.4% (active) |
| N#CSc1ccc(O)c2ccccc12 | 89.5% (active) |
| CCCCCC1OC(CCCCC)OC(CCCCC)O1 (stereo not given) | 11.7% |
| ClC1(c2ccccc2)c2ccccc2-c2ccccc21 | 97.1% (active) |
| CCN(CC)c1ccc(NC(CC(O)c2ccccc2)c2ccccc2)cc1 (stereo not given) | 24.5% |
| CCCCCCC[n+]1ccc(C(=O)c2ccccc2)cc1 | 99.5% (active) |
| O=c1[nH][nH]c(=O)c2c1nc(SCc1ccccc1)n2Cc1ccccc1 | 9.45% |
| CCOC(=O)C(NNc1ccccc1)C(c1ccccc1)[P+](c1ccccc1)(c1ccccc1)c1ccccc1 (stereo not given) | 99.7% (active) |
| CC(C)/C=C1\CCC(CN2CCOCC2)C1=O (stereo not given) | 67.2% |
| CCc1cc2nc3c(=O)[nH]c(=O)nc-3n(CCN(CCO)CCO)c2cc1CC | 81.9% (active) |
| c1ccc2c(c1)OCC(CN1CCN(CC3COc4ccccc4O3)CC1)O2 (stereo not given) | 81.2% (active) |
| CNC(C)C(=O)c1ccc2ccc3ccccc3c2c1 (stereo not given) | 71.5% (active) |
| O=[N+]([O-])c1ccc(N=C(Cl)C(Cl)(c2ccccc2)c2ccccc2)cc1 | 95.5% (active) |
| O=[N+]([O-])c1ccc2c(c1)Cc1cc(Cl)ccc1-2 | 46.1% |
| CCCCCCOC(=O)Nc1ccc(S(=O)(=O)N2CCCCC2)cc1 | 52.5% |
| CCCCCCCCCCCOc1cccc(N2C(N)=NC(N)=NC2(C)C)c1 | 98.7% (active) |
| O=Nc1c(NO)c2ccccc2c2ccccc12 | 98.2% (active) |
| CCCCCCCCCCCCCCCCOS(=O)(=O)O | 99% (active) |

| SMILES | growth inhibition |
| --- | --- |
| CCCCCCCCCCCCCCCCCC[N+](C)(C)Cc1ccc(C[N+](C)(C)CCCCCCCCCCCCCCCCCC)cc1 | 8.2% |
| NNc1ccc2ccccc2n1 | 93.4% (active) |
| Cc1cc(NC(=S)SCc2ccc(F)cc2)c([N+](=O)[O-])cc1C | 99.1% (active) |
| COC(=O)/C(=C\c1cn(C(C)=O)c2ccccc12)P(=O)(OC)OC | 75.8% (active) |
| O=C(Nc1ccccc1)c1ccccc1O | 97.2% (active) |
| CC(=O)c1c2c(cc3c1CC1(Cc4ccccc4C1=O)C3)CCC2 (stereo not given) | 61.5% |
| CC(=O)c1c(-c2ccco2)c(C#N)c(=S)n(C2OC(CO)C(O)C(O)C2O)c1-c1ccccc1 (stereo not given) | 62.6% |
| CC1(C)OC2C(CO)OC(n3ncc(=S)[nH]c3=O)C2O1 (stereo not given) | -24.9% |
| C=C(C)C1CC/C(C)=C/CCC2(C)OC2CC/C(CO)=C\C1O (stereo not given) | 91.5% (active) |
| CC(C)CCSc1ncnc2nc[nH]c12 | 33.8% |
| COC(=O)C1(Cc2ccc3c(c2)CCC3)Cc2ccc3c(c2C1O)CCC3 (stereo not given) | 85.3% (active) |
| Nc1ccc(C(=O)NN2C(=O)C(Cl)C2c2cc(Br)cc(Br)c2O)cc1 (stereo not given) | 94.7% (active) |
| COc1ccc(SC2=C(N(C)C(C)=O)C(=O)c3ccccc3C2=O)cc1 | 99.6% (active) |
| O=[N+]([O-])c1ccc(N/N=C/CCCCCCCCCCBr)c([N+](=O)[O-])c1 | 21.4% |
| O=C(c1ccccc1)c1cccc2ccccc12 | 88.2% (active) |
| O=S1(=O)CCc2ccccc2C(Br)C1Br (stereo not given) | 99.3% (active) |
| CC(/C=N/NS(=O)(=O)c1ccc(C)cc1)=C(c1ccccc1)c1ccccc1 | 85% (active) |
| Cc1cc(CC(O)(C(F)(F)F)C(F)(F)F)cc(CC(O)(C(F)(F)F)C(F)(F)F)n1 | 99% (active) |
| O=S(=O)(c1cc(Cl)c(Cl)cc1Cl)N(CCCCCN(S(=O)(=O)c1cc(Cl)c(Cl)cc1Cl)S(=O)(=O)c1cc(Cl)c(Cl)cc1Cl)S(=O)(=O)c1cc(Cl)c(Cl)cc1Cl | 97.8% (active) |
| O=c1cc(-c2ccccc2)oc2ccc(-c3ccc4oc(-c5ccccc5)cc(=O)c4c3)cc12 | 87.8% (active) |
